# Source: PubChem BioAssay (NCATS)
# Records with an inconclusive call do not appear. Values without a mark were called inactive. Active and inactive are the calls of the source. Calls come from the whole dose curve; as a rule, active = well fitted inhibition curve with a large enough effect; inconclusive = small, poorly fitted or top-dose-only effect; inactive = flat fitted curve, though single readings scatter.
# Test system: CRL-7250
# Test: Cytotoxic Profiling of Annotated Libraries Using Quantitative High-Throughput Screening (AID 1296008); note: nearly all actives have a fitted effect of over 60% in size
# Details: Five cell lines viability, CellTiter-Glo ATP luminescence, 48-72 h; max response: stronger effect = lower value
# Summary of the method: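 Cells exposed to compounds for 48 or 72 hr at 37 degrees Celsius. Viability read as ATP-coupled luminescence with CellTiter-Glo after 10 min at room temperature.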
# % is set by controls: 0 for no effect and ±100 for the full control effect; potency is the fitted concentration of half-maximal effect.
SMILES,max response [%],outcome,Potency
CC1(C)CC[C@]2(C(=O)O)[C@H](O)C[C@]3(C)C(=CCC4[C@@]5(C)CC[C@H](O[C@@H]6O[C@H](CO[C@@H]7OC[C@H](O)[C@H](O)[C@H]7O[C@@H]7OC[C@@H](O)[C@H](O)[C@H]7O)[C@@H](O)[C@H](O)[C@H]6O[C@@H]6O[C@H](CO)[C@@H](O)[C@H](O)[C@H]6O)C(C)(C)C5CC[C@]43C)[C@@H]2C1 (some centres undefined),-10.1,,
O=C1C=CC2OC(c3ccccc3)C(O)C2O1 (centres undefined),-15.8,,
CC1=C(COC2OC(CO)C(O)C(O)C2O)C(C(CO)C(=O)O)CC1 (centres undefined),2.58,,
CC(C(O)/C=C/C(C)(C)O)C1CCC2(C)C3C(=O)C=C4C(CCC(O)C4(C)C)C3(C)CCC12C (centres undefined),-0.192,,
C=C(CO)C12OC1C1(C)C(=CC2=O)C(O)C(O)CC1C (centres undefined),-0.172,,
O=S(=O)(c1ccc(S(=O)(=O)n2cnc3ccccc32)cc1)N1CCCCCC1,-2.18,,
C[C@H]1CC[C@@]2(OC1)O[C@H]1CC3C4CC[C@H]5C[C@@H](O)[C@H](O)C[C@]5(C)C4=CC(=O)[C@]3(C)[C@H]1[C@@H]2C (some centres undefined),-0.885,,
C/C1=C\C[C@]2(C)C(=O)C(O)=C([C@H](C)CO)[C@H]2C/C=C(\C)[C@@H](O)CC/C(C)=C/CC1,3.52,,
COc1c(C)c(OCC(O)C(C)(C)O)cc2c1COC2=O (centres undefined),4.27,,
C1CCC[C@H]2CCCN3CC[C@@H](CCCCCC[C@@H]4CCCN5CC[C@@H](CC1)O[C@@H]45)O[C@@H]23,0.135,,
Cc1cc(NC(=O)Nc2ccc(F)c(F)c2)n(-c2ccccc2)n1,4.98,,
C[C@@H]1CC[C@]2(C(=O)OC3OC(CO)C(O)C(O)C3O)CC[C@]3(C)C(=CCC4[C@@]5(C)CC[C@H](O)[C@](C)(C(=O)O)C5CC[C@]43C)C2[C@]1(C)O (some centres undefined),,inactive,
O=C(NCC(O)CO)c1ccncc1Nc1ccc(I)cc1F (centres undefined),,,6.51 µM (active)
CC(O)CCC1C(CO[C@@H]2O[C@H](CO)[C@@H](O)[C@H](O)[C@H]2O)CC(O)CC1(C)C (some centres undefined),,inactive,
N#Cc1ccc(C(=O)N2CCC3(CC2)N=C(N)c2c(F)ccc(F)c2N3)cn1,-4.2,,
COc1cc([C@H]2c3cc(O)c(OC)cc3C[C@@H](CO[C@@H]3O[C@H](CO)[C@@H](O)[C@H](O)[C@H]3O)[C@@H]2CO)ccc1O,-6.95,,
CC(=O)NC1C(OC(C)(C)C2CCC3(C)C=C(C4CCC5C4(C)CC(O)C4OC(C(C)(C)O)CCC45C)CCC3O2)OC(CO)C(O)C1O (centres undefined),0.702,,
COC(=O)C1=CO[C@@H](O)C2C(CO)=CCC12 (some centres undefined),-9.24,,
Nc1ncnc2c1ncn2CCNCCCCCO,,inactive,
CC(=O)OC1C[C@]2(C)C(O)CC(C)=C[C@H](OC(=O)c3ccc(O)cc3)C2[C@]1(O)C(C)C (some centres undefined),1.7,,

SMILES,max response [%],outcome,Potency
N#C[C@@H]1CCCN1C(=O)CNC12CC3CC(CC(O)(C3)C1)C2,2.02,,
COc1cc(C(=O)OC[C@H]2O[C@@H](Oc3ccccc3/C=C/C(=O)O)[C@H](O)[C@@H](O)[C@@H]2O)cc(OC)c1OC,-2.66,,
CC(C)CC(=O)OC1OC=C(CO[C@@H]2O[C@H](CO)[C@@H](O)[C@H](O)[C@H]2O)C2CC(O)C(O)(CO)C12 (some centres undefined),3.01,,
Cc1cc(Nc2nc(NC(C)c3ncc(F)cn3)ncc2Cl)n[nH]1 (centres undefined),,inactive,
CC(=O)O[C@H]1C[C@@](O)(C(C)C)C2[C@@H](OC(=O)c3ccc(O)cc3)C[C@@]3(C)O[C@H]3C[C@]21C (some centres undefined),-0.746,,
C=C[C@H]1C(O[C@@H]2O[C@H](CO)[C@@H](O)[C@H](O)[C@H]2O)OC=C2C(=O)N3CCc4c([nH]c5ccccc45)[C@H]3C[C@H]21 (some centres undefined),,inactive,
O=C(CCCCN1CCOCC1)Nc1ccc(-c2cccnc2)cc1,-12,,
CCc1cc(CN2CC(C(=O)O)C2)sc1-c1noc(-c2ccc(Oc3ccccc3)cc2)n1,-28.8,,
C[C@@H]1CCC2C(C)(C)[C@H](O)CC[C@]2(C)[C@@]12Cc1c(O)cc3c(c1O2)CN([C@@H](CCC(=O)O)C(=O)O)C3=O (some centres undefined),,inactive,
CC1OC(OCC2OC(OC3CCC4(C)C(CCC5(C)C4CC=C4C6CC(C)(C)CCC6(C(=O)OC6OC(CO)C(O)C(O)C6O)CCC45C)C3(C)CO)C(O)C(O)C2O)C(O)C(O)C1O (centres undefined),-3.44,,
CN(CCc1ccc(Nc2ncc(-c3cccnc3)s2)cc1)Cc1ccccc1,-10.2,,
COc1ccc2[nH]c3c(-c4cccc5ccccc45)nccc3c2c1,,,1.16 µM (active)
C[C@@H]1CCC2C(C)(C)[C@H](O)CC[C@]2(C)[C@@]12Cc1c(O)cc3c(c1O2)CNC3=O (some centres undefined),-75.1,,
CC(O)CO[C@@H]1O[C@H](CO)[C@@H](O)[C@H](O)[C@H]1O (some centres undefined),-3.19,,
OC[C@H]1O[C@@H](OC[C@H]2O[C@@H](OC/C=C/c3ccccc3)[C@H](O)[C@@H](O)[C@@H]2O)[C@@H](O)[C@@H]1O,0.699,,
CC1COC(Nc2ccc3ncnc(Nc4ccc(OCc5nccs5)c(Cl)c4)c3c2)=N1 (centres undefined),,,9.2 µM (active)
C[C@H](O)[C@H](O)/C=C/c1cccc(O)c1CO,-1.75,,
COc1cc(C)c(C(=O)O[C@H]2[C@@H](OC(C)=O)[C@H](n3ccc(=O)[nH]c3=O)O[C@@H]2CO)c(OC)c1,-2.01,,
CN[C@H](CC(C)C)C(=O)N[C@H]1C(=O)N[C@@H](CC(N)=O)C(=O)N[C@H]2C(=O)N[C@H]3C(=O)N[C@H](C(=O)N[C@H](C(=O)O)c4cc(O)cc(O)c4-c4cc3ccc4O)[C@H](O[C@H]3C[C@](C)(N)[C@@H](O)[C@H](C)O3)c3ccc(c(Cl)c3)Oc3cc2cc(c3O[C@@H]2O[C@H](CO)[C@@H](O)[C@H](O)[C@H]2O[C@H]2C[C@](C)(NCc3ccc(-c4ccc(Cl)cc4)cc3)[C@@H](O)[C@H](C)O2)Oc2ccc(cc2Cl)[C@H]1O,0.406,,
